DT40 TDP1 CPT: DT40-hTDP1 cell growth loss with CPT. chicken DT40 Tdp1-/-;hTDP1 cells + 20 nM CPT, ATP luminescence, 48 h. Potency, µM (highest dose often 46.2 µM), without a hit: top-dose activity change, negative = growth inhibition, actives largely listed as inhibitors. actives 12% (n = 420,000). AID 686979; note: nearly all actives have a fitted effect of over 55% in size
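Chicken DT40 Tdp1-/- cells complemented with human TDP1, 400 cells/well, exposed to compounds plus 20 nM camptothecin for at least 48 h at 37 C; viability read as ATP content by CellTiter-Glo luminescence.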
KB-3-1 cytotox: kills parental KB-3-1 adenocarcinoma cells. KB-3-1 viability, CellTiter-Glo ATP luminescence, 72 h. actives 1.4% (n = 400,000). Potency, µM (highest dose often 46.1 µM), usual class: cytotoxic; note: nearly all actives have a fitted effect of over 60% in size
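Multi-concentration cytotoxicity screen in KB-3-1 cells grown in DMEM lacking phenol red with 10% FBS. After 72 h at 37 °C with compound, ATP-dependent luminescence was recorded.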
HT1080 IDH1KD tx: toxicity to HT-1080 IDH1 knockdown cells (counter line); Potency, µM (highest dose often 46.1 µM), inactives show at the top dose activity, negative = toxicity, actives largely listed as cytotoxic; AID 686971; HT-1080 IDH1 knockdown viability, ATP luminescence, 48 h; actives 2% (n = 360,000);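 note: 0% = DMSO wells and -100% = cell-free medium wells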
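Luminescent ATP read-out (CellTiter-Glo, 10 min at room temperature) after 48 h compound exposure at 37 °C gave viability of IDH1-knockdown HT-1080 cells. Activity was normalised to DMSO and cell-free wells, then fitted as concentration-response curves.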
HT1080NT lethal: kills 2HG-producing HT-1080-NT fibrosarcoma cells | HT-1080-NT fibrosarcoma viability, CellTiter-Glo ATP luminescence, 48 h | Potency, µM (series often up to 46.1 µM), for the others: at the top dose activity, negative = less viability, actives largely listed as cytotoxic | actives 1.6% (n = 360,000) | AID 686970;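 note: NT is the 2HG producing partner of a matched IDH1 knockdown line; 0% = DMSO-treated cells and -100% = media-only wells without cells; nearly all actives have a fitted effect of over 55% in size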
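Viability by CellTiter-Glo luminescence after 48 h compound exposure at 37C of HT-1080-NT cells (750/well, RPMI, 5% FBS). % activity scaled between DMSO wells and medium-only wells, then curve-fitted and categorized by curve class.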
DT40 TDP1 no CPT: qHTS for Inhibitors of human tyrosyl-DNA phosphodiesterase 1 (TDP1): qHTS in cells in absence of CPT; AID 686978, 2013; DT40 Tdp1-/- hTDP1 cells, no CPT, ATP luminescence, 48 h; Potency, µM (series often up to 46.2 µM), for inactives: at the top dose activity change, negative = growth inhibition, actives largely listed as inhibitors; actives 15% (n = 420,000); note: nearly all actives have a fitted effect of over 55% in size
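Growth kinetics read by CellTiter-Glo luminescence after ≥48 hr at 37 °C. Cells: DT40 Tdp1-/- stably carrying human TDP1, 400 per well, compound exposure in the absence of CPT (DMSO vehicle).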
KB-V1 MDR tox: KB-V1 MDR subline cytotoxicity. KB-V1 MDR cells viability, CellTiter-Glo, 72 h. Potency, µM (series often up to 46.1 µM), hits mostly cytotoxic. actives 3.4% (n = 400,000). AID 1347076; note: nearly all actives have a fitted effect of over 60% in size
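KB-V1 cells (P-gp-expressing MDR subline of KB-3-1) in phenol-red-free DMEM with 10% FBS were exposed to library compounds over a concentration series for 72 h at 37 degrees C. Viability read by CellTiter-Glo luminescence; concentration-effect curves fitted after normalization.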
* marks the source's active call; other numbers are inactive results. An excerpt weighted towards active compounds, which were near 19% of everything screened. Calls come from the whole dose curve; as a rule, active = well fitted curve in the direction sought with a large enough effect; inconclusive = small, poorly fitted or top-dose-only effect, or another doubt; inactive = no such curve, though single readings can be large; an effect the other way counts as inactive or inconclusive. Unless noted, % is set by controls: 0 for no effect and ±100 for the full control effect; potency is the fitted concentration of half-maximal effect.

What do the screens show for `Cc1cccc(Cn2c(C)nc3c(N)c(C)c(C)cc32)c1`?
DT40 TDP1 CPT: -16%; KB-3-1 cytotox: inactive; HT1080 IDH1KD tx: -6%; HT1080NT lethal: -10%; DT40 TDP1 no CPT: 16µM*; KB-V1 MDR tox: inconclusive

Results for CC(C)OCCCn1c(=O)c2ccccc2n2c(-c3ccccc3F)nnc12 ?
DT40 TDP1 CPT: -26%; KB-3-1 cytotox: inactive; DT40 TDP1 no CPT: inconclusive; KB-V1 MDR tox: inactive

How did O=C(CC[C@H]1O[C@@H](n2ccc(=O)[nH]c2=O)[C@H](O)[C@@H]1O)N[C@@H](Cc1ccccc1)C(=O)NCC1CCCCC1 do in these assays?
DT40 TDP1 CPT: 7%; KB-3-1 cytotox: inactive; HT1080 IDH1KD tx: 12%; HT1080NT lethal: 29%; DT40 TDP1 no CPT: 1%; KB-V1 MDR tox: inactive

Results for CCOc1ccc2nc(SCC(=O)NC(=O)NCc3ccco3)sc2c1 ?
DT40 TDP1 CPT: inconclusive; KB-3-1 cytotox: inactive; HT1080 IDH1KD tx: -20%; HT1080NT lethal: -23%; DT40 TDP1 no CPT: 26µM*; KB-V1 MDR tox: inactive

How did COc1cccc(CN2CCCC(c3nc(-c4ccncc4)ncc3-c3ccccc3)C2)c1O (stereo not drawn) do in these assays?
DT40 TDP1 CPT: inconclusive; DT40 TDP1 no CPT: 16µM*

What do the screens show for `O=c1[nH]c(Nc2nc3ccccc3o2)nc2c1CCCC2`?
DT40 TDP1 CPT: 2.9µM*; KB-3-1 cytotox: inactive; HT1080 IDH1KD tx: 4µM*; HT1080NT lethal: 2.2µM*; DT40 TDP1 no CPT: 4.1µM*; KB-V1 MDR tox: inconclusive

How did CN1CCN(c2ccnc(N(C)CCCCCCN)n2)CC1 do in these assays?
DT40 TDP1 CPT: 13µM*; KB-3-1 cytotox: inconclusive; DT40 TDP1 no CPT: inconclusive; KB-V1 MDR tox: inactive

What do the screens show for `CC(=O)C(Cc1ccccc1)NC(=O)CN1c2cccc3cccc(c23)S1(=O)=O` (stereo not drawn)?
DT40 TDP1 CPT: 1%; KB-3-1 cytotox: inactive; HT1080 IDH1KD tx: -9%; HT1080NT lethal: 1%; DT40 TDP1 no CPT: 1%; KB-V1 MDR tox: inconclusive

How did CC(C)C(=O)Nc1nnc(-c2ccccc2)o1 do in these assays?
DT40 TDP1 CPT: -17%; KB-3-1 cytotox: inactive; HT1080 IDH1KD tx: 0%; HT1080NT lethal: 3%; DT40 TDP1 no CPT: -20%; KB-V1 MDR tox: inactive

Results for CCCN(CC(=O)Nc1ccc(F)c(F)c1F)C(=O)c1cc([N+](=O)[O-])ccc1N1CCOCC1 ?
DT40 TDP1 CPT: inconclusive; KB-3-1 cytotox: inactive; HT1080 IDH1KD tx: -8%; HT1080NT lethal: 3%; DT40 TDP1 no CPT: inconclusive; KB-V1 MDR tox: inactive

What do the screens show for `O=c1c2sc3ccccc3c2n(Cc2ccc(F)cc2Cl)c(=O)n1Cc1ccccc1`?
DT40 TDP1 CPT: inconclusive; KB-3-1 cytotox: inactive; DT40 TDP1 no CPT: inconclusive; KB-V1 MDR tox: inactive

How did O=C(CC1C(=O)N(c2ccccc2)C(=O)N1Cc1ccc(F)cc1)Nc1cccc(F)c1 (stereo not drawn) do in these assays?
DT40 TDP1 CPT: inconclusive; DT40 TDP1 no CPT: 23µM*

How did CCOC(=O)c1sc2nc(CC(=O)OC)nc(NCc3ccc(F)cc3)c2c1C do in these assays?
DT40 TDP1 CPT: 18µM*; KB-3-1 cytotox: inactive; HT1080 IDH1KD tx: -2%; HT1080NT lethal: 9%; DT40 TDP1 no CPT: 16µM*; KB-V1 MDR tox: inconclusive

What do the screens show for `CCCCCC1CC(CC(=O)NC(=S)Nc2ccc([N+](=O)[O-])cc2)C(=O)O1` (stereo not drawn)?
DT40 TDP1 CPT: -30%; KB-3-1 cytotox: inactive; HT1080 IDH1KD tx: -28%; HT1080NT lethal: -21%; DT40 TDP1 no CPT: -16%; KB-V1 MDR tox: inactive

How did COc1ccc(/C=C/c2nc3ccccc3c(=O)n2-c2cccc(C(F)(F)F)c2)cc1 do in these assays?
DT40 TDP1 CPT: 5.8µM*; KB-3-1 cytotox: inconclusive; DT40 TDP1 no CPT: 12µM*; KB-V1 MDR tox: inconclusive

Screening data (PubChem)
